Measured values taken from PubChem BioAssay.

Tests used:
PEG-3 [1] = target: PEG-3 (UniProt Q6IN02); assay: inhibition of PEG-3 promoter-driven reporter – cell-based, HeLa, luciferase, CREF/GAPDH counter-screen panel, dose response (AID 624167); details: CREF/GAPDH counter-screens; HeLa PEG-Prom luciferase reporter, overnight, run 1, dose range 1, at 100 µM (top of the series) unless noted
PEG-3 [2] = target: PEG-3 (UniProt Q6IN02); assay: as above; details: CREF/GAPDH counter-screens; HeLa PEG-Prom luciferase reporter, overnight, run 2, dose range 1, at 100 µM (top of the series) unless noted

PEG-3, sequence (Q6IN02 whole entry, looked up): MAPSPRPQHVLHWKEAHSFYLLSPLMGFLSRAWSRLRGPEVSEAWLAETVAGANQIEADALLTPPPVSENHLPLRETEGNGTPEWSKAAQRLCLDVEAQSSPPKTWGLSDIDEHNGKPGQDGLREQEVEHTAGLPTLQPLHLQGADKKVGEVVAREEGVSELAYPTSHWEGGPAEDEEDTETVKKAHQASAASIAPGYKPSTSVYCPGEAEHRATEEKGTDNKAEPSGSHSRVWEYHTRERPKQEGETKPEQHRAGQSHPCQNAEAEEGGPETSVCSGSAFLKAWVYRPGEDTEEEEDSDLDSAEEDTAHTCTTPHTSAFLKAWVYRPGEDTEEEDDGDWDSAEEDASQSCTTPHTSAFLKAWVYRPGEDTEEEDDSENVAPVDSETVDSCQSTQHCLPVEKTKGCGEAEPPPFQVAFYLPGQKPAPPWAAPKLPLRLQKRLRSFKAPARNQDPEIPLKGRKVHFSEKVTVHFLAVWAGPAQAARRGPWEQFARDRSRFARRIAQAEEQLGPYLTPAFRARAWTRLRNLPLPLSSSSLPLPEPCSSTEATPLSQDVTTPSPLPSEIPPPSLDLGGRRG

| Structure (SMILES) | inhibition (PEG-3 [1]) [%] | inhibition (PEG-3 [2]) |
| --- | --- | --- |
| CCN(CCN(C)C)C(=O)C1CCN(S(=O)(=O)c2c(C)noc2/C=C/c2ccccc2F)CC1 | 90.8 | 97.5% |
| CN(C)CCc1cc2c(c3c1ccc1ccccc13)OCO2 | 98.3 | 99.1% |
| O=c1[nH]c(=O)n(C2OC(CO)C(O)C2O)cc1F (configuration not stated) | 68.7 | 76.9% |
| O=C(C(=O)N(Cc1ccccc1)Cc1ccccc1)c1c(-c2ccccc2)[nH]c2ccccc12 | 20.8 | 46.6% |
| CN(CC(=O)Nc1ccc(Cl)c(C(F)(F)F)c1)C(=O)c1cc(-c2ccncc2)nc2ccccc12 | 102 | 98.9% |
| CCOC(=O)c1cccc(Nc2nc(-c3cccnc3)nc3ccccc23)c1 | 98.9 | 101% |
| COc1ccccc1C1c2ccc3ccccc3c2Oc2ncn(CCCO)c(=N)c21 (configuration not stated) | 102 | 98.3% |
| CC1=C(CC[C@@H](C)CO)OC2CC3C4CCC5CC(O)CCC5(C)C4CC(=O)C3(C)C12 (some centres not stated) | 88.8 | 83.2% |
| CC(C)(C)c1ccc(/C=N/Nc2ccc(C(=O)O)cc2)cc1 | 89 | 98.5% |
| Cc1cc(C)c2c(N)c3ccccc3nc2n1 | 102 | 101% |
| O=C(Nc1ccc(-c2nc3ccccc3o2)cc1)c1ccc(N2CCOCC2)c([N+](=O)[O-])c1 | 17.1 | 37.6% |
| CC(C)CC(NS(=O)(=O)OCC(Cl)(Cl)Cl)c1ccccc1 (configuration not stated) | 97.2 | 99.4% |
| CN(C)CCNc1ccc2ncn3c4ccc(O)cc4c(=O)c1c23 | 101 | 99.7% |
| CCc1ccc(NC(=O)CSc2nc3ccccc3c(=O)n2CCCN2CCC(C)CC2)cc1 | 99.2 | 101% |
| COc1ccc(CNC(=O)Nc2nc(C(N)Cc3ccc(F)cc3)cs2)cc1 (configuration not stated) | 102 | 101% |
| O=C(Nc1ccc(S(=O)(=O)NC2=NCCCCC2)cc1)c1ccc([N+](=O)[O-])s1 | 102 | 101% |
| C[C@@]12C(=O)Nc3cc(Cl)ccc3C(=O)N1[C@H]1c3cc(Cl)ccc3OC[C@@H]1[C@@H]2c1ccccc1 | 32.1 | 36.4% |
| N#C/C(=C\c1cccc([N+](=O)[O-])c1)C(=O)NCc1ccc(Cl)cc1 | 99.3 | 101% |
| CCOc1cc(CNCCCN2CCOCC2)ccc1OCC(=O)Nc1cccc2ccccc12 | 100 | 101% |
| CN(C)c1ccc(N=Nc2nc3ccccc3n2C)cc1 | 98.1 | 98.9% |
| COc1ccc(CN(C)C(=O)c2cc(-c3ccccc3)nc3ccc(C)cc23)c(OC)c1OC | 94.8 | 96.5% |
| CC(C(=O)NC1CCCC1)N(C(=O)Cn1nnc(-c2ccc(F)cc2)n1)c1ccccc1F (configuration not stated) | 99.3 | 102% |

| Structure (SMILES) | inhibition (PEG-3 [1]) [%] | inhibition (PEG-3 [2]) |
| --- | --- | --- |
| COc1ccc2c(c1)C=C([C@@H]1C[C@H]3CN(c4ccccc4)C(=O)[C@]34CCCN14)CO2 | 65.2 | 74% |
| Cc1ccc(NC(=O)Nc2ccnc(-c3cccnc3)n2)cc1 | 44.3 | 8.15% |
| CN1CCC(N(C)C(=O)/C=C/c2cn(-c3ccccc3)nc2-c2cccs2)CC1 | 102 | 102% |
| COc1ccccc1CN(C)C(=O)c1cc(-c2cccs2)nc2ccccc12 | 99 | 98.8% |
| CCN(CC)CCNc1cccc2sc3ccccc3c(=O)c12 | 94.6 | 95.9% |
| O=S(=O)(/N=C(/Sc1ccccc1)c1ccccc1)c1ccccc1 | 102 | 101% |
| C[C@@H](C(=O)Nc1ccc2c(c1)OCCO2)n1c(=O)[nH]c2ccccc2c1=O | 53.8 | 39.3% |
| CCc1ccc2c(c1)Sc1ccccc1CC2N1CCN(C)CC1 (configuration not stated) | 102 | 102% |
| Oc1c(Cl)cc(Cl)c2cccnc12 | 80.8 | 80.6% |
| COc1ccc(-c2cc(C(=O)N3CCN(c4ncccn4)CC3)c3ccccc3n2)c(OC)c1 | 70 | 47.8% |
| Oc1cccc(C(Nc2nccs2)c2ccc3cccnc3c2O)c1 (configuration not stated) | 97.4 | 98.7% |
| COc1ccc(CN2CCN(C(=O)c3cc(-c4cccnc4)nc4ccc(Cl)cc34)CC2)c(OC)c1OC | 74.9 | 83% |
| CCCCCCOc1ccc(/C(C)=N/NC2=NCCN2)cc1 | 101 | 101% |
| CS(=O)(=O)c1ccc(C(=O)NCCN2C(=O)S/C(=C\c3cccnc3)C2=O)cc1[N+](=O)[O-] | 102 | 99.2% |
| CC(C)c1ccc(NC(=O)Nc2nc(C(C)N)cs2)cc1 (configuration not stated) | 100 | 98.9% |
| O=S(=O)(CC(CN1CCCCC1)N1CCCCC1)c1ccccc1 (configuration not stated) | 102 | 102% |
| N#Cc1cc2c(nc1SC1CC(=O)N(c3ccccc3)C1=O)CCC2 (configuration not stated) | 33.5 | 25.6% |
| O=C1CSC(=S)N1Cc1cccnc1 | 96.9 | 101% |
| COc1cc(/C=C2\SC(=S)N(CCC(=O)N3CCCCC3)C2=O)cc(OC)c1OC | 98.1 | 99% |
| O/N=C(\c1ccc(Cl)cc1Cl)c1ncc(C(F)(F)F)cc1Cl | 86 | 97.3% |
| Cc1ccccc1NC(=O)C(=Cc1ccc(C(=O)O)cc1)C(=O)Nc1ccccc1C | 90.3 | 101% |
| COc1cccc2c1C(=N)c1c(O)c3c(c(O)c1C2=O)CC(O)(C(C)=O)CC3OC1CC(N)C(O)C(C)O1 (configuration not stated) | 99.1 | 102% |

| Structure (SMILES) | inhibition (PEG-3 [1]) [%] | inhibition (PEG-3 [2]) |
| --- | --- | --- |
| CCC1(c2ccccc2)NC(=O)N(CC(=O)Nc2cc(S(=O)(=O)N3CCCCCC3)ccc2OC)C1=O (configuration not stated) | 65.1 | 61% |
| Nc1c(C(=O)Nc2cccc(C(=O)O)c2)sc2nc3c(cc12)CCCC3 | 92.6 | 77.5% |
| Cc1cccc(CN2C(=O)[C@H]3Cc4c([nH]c5ccccc45)C(C)(C)N3C2=O)c1 | 97.5 | 101% |
| CCCCCCCNC(=O)C1(CC2CC(c3ccccc3)=NO2)CCNCC1 (configuration not stated) | 97.9 | 98.7% |
| CCN(CC)CCOc1ccc(/C(=C(/Cl)c2ccccc2)c2ccccc2)cc1 | 102 | 102% |
| O=C(Sc1cccc2cccnc12)c1ccccc1Br | 99.3 | 93.8% |
| CCOc1cc(CNCCO)cc(Br)c1OCc1ccccc1Cl | 100 | 99.1% |
| Cc1cccc2c1-c1sc(C(=O)NCCCN3CCCC(C)C3)cc1CO2 (configuration not stated) | 99.3 | 98.5% |
| CCCCCCCn1c(=N)n(CC(O)c2ccco2)c2ccccc21 (configuration not stated) | 101 | 99.1% |
| COc1ccc(OC)c(-c2cc(C(=O)N3CCN(c4ncccn4)CC3)c3ccccc3n2)c1 | 54.9 | 59.3% |
| O=C(CCCN1C(=O)/C(=C/c2ccccc2Cl)SC1=S)NNC(=O)c1ccccc1Cl | 100 | 101% |
| Cc1cc(C)c2sc(N(CCCN(C)C)C(=O)c3ccc(S(=O)(=O)N(C)Cc4ccccc4)cc3)nc2c1 | 98.7 | 101% |
| CCCN1C/C(=C/c2cccc([N+](=O)[O-])c2)C(=O)/C(=C/c2cccc([N+](=O)[O-])c2)C1 | 26.2 | 30.1% |
| O=[N+]([O-])c1cc(Cl)cc(/C=N\Nc2ccccn2)c1O | 28.9 | 40.5% |
| CCOC(=O)c1c(NC(=O)COc2ccccc2F)sc2c1CC(C)(C)NC2(C)C | 89.1 | 102% |
| COc1cc2c(cc1OC)CN(c1nc(-c3cccnc3)nc3ccccc13)CC2 | 95.5 | 99.1% |
| O=c1c2c3c(sc2nc(N2CCNCC2)n1CCc1ccccc1)CCCCC3 | 102 | 101% |
| CCCc1ccc(C(=O)O/N=C(\N)c2ccccn2)cc1 | 99.7 | 102% |
| COc1ccccc1NC(=S)NC1CCCCCCCCCCC1 | 48.3 | 102% [run 2, dose range 1, at 50 µM] |
| CC1=CC(C)[C@H](/C=N/n2c(=O)[nH]c3c([nH]c4ccc(Br)cc43)c2=O)C(C)C1 (some centres not stated) | 12.7 | 77.5% [run 2, dose range 1, at 12.5 µM] |
| O=C(Cc1csc(Nc2nc(=S)[nH]c3ccccc23)n1)NCc1ccccc1Cl | -6.11 | -45.6% |
| CC(=O)c1c(NCCc2ccccc2)nc(=S)n(-c2ccccc2)c1C | 99.6 | 99% |

| Structure (SMILES) | inhibition (PEG-3 [1]) [%] | inhibition (PEG-3 [2]) |
| --- | --- | --- |
| CC(=O)Nc1ccc(Nc2nc(C)c([N+](=O)[O-])c(Nc3ccccc3)n2)cc1 | 99.5 | 93.4% |
| CC(=O)c1ccc(Nc2cc(C)nc3ccc(C)cc23)cc1 | 99.2 | 102% |
| c1ccc(CN2CCC(Nc3nc(-c4cccnc4)nc4ccccc34)CC2)cc1 | 102 | 94.1% |
| CCCCCCSc1cc(-c2nc3ccc(C)cn3c2NCCCC)ccc1OC | 98.7 | 101% |
| COc1cc(/C=C/c2ccc3cccc(O)c3n2)ccc1O | 92.4 | 99.9% |
| O=Nc1c(O)ccc2cc(S(=O)(=O)O)ccc12 | 84.7 | 89.5% |
| c1ccc(CN=C(NCc2ccccc2)NCc2ccccc2)cc1 | 99.7 | 102% |
| Cc1nc(N2CCN(S(=O)(=O)c3ccccc3C#N)CC2)c2c(-c3ccccc3)csc2n1 | -7.38 | 5.99% |
| Cc1cccc(N=C2Sc3nc4c(C)c(C)ccc4cc3CN2CCN2CCOCC2)c1 | 85.6 | 93.7% |
| COc1ccc(S(=O)(=O)N2c3ccccc3OCC2c2ccccc2)cc1 (configuration not stated) | -135 | -3.52% |
| O=C(Nc1ccc(-c2cn3ccsc3n2)cc1)c1ccc(F)c(S(=O)(=O)N2CCOCC2)c1 | 0.918 | -62.2% |
| COc1cccc(N2CCN(CC(=O)Nc3ccccc3C(=O)NCc3ccccc3)CC2)c1 | 56.8 | 70.2% |
| COc1cccc(-c2sc3ccc(OC)cc3c2-c2ccc(OCCN(C)C)cc2)c1 | 94.3 | 98.3% |
| Oc1ccc(C23CCCC2C2(CCCC2)c2ccc(O)cc2O3)c(O)c1 (configuration not stated) | 99.4 | 95.5% |
| COc1ccc(CC(=O)N(Cc2ccccc2)c2ccccc2)cc1S(=O)(=O)N1CCOCC1 | 82.4 | 91.1% |
| COc1ccc(/C=C/C(=O)c2ccc3c4c(cccc24)CC3)cc1OC | 101 | 102% |
| Cc1cccc(/C=C2/Sc3ccc(C(=O)NCCN4CCCC4)cc3NC2=O)c1 | 99.2 | 101% |
| C=CCN=C1NN=C(c2cc(C)n(CC=C)c2C)CS1 | 93.6 | 97.6% |
| CN1CCC(N(C)S(=O)(=O)c2ccc(NC(=O)COc3ccc(Br)cc3Cl)cc2)CC1 | 99.8 | 101% |
| COc1cccc(-c2cnc3c(NC=O)cc(-c4cccc(C(=O)N(C)C)c4)cn23)c1 | 98.8 | 97.5% |
